Source: PubChem BioAssay (EPA / NIEHS)
The source holds several records for some structures; these can differ, active in one and inactive in another. The source made the active and inactive calls. The calls were made as follows: active = hit-call score of the fitted dose curve at least 0.9, where 1 is the maximum; inactive = score below 0.9.

Test: ATG_GATA_CIS: Attagene CIS-FACTORIAL HepG2 Assay for human GATA Binding Protein (AID 2282944)
Settings: HepG2 GATA cis-element reporter, Attagene multiplex mRNA; actives raise or lower the signal
Outline: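 Transfected cis-reporter HepG2 cells were treated with chemicals for 24 hours. Total RNA was then converted to cDNA, amplified with reporter-specific primers and analysed by fluorescent capillary electrophoresis, using DMSO-treated wells as baseline.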

SMILES | outcome | AC50
CC1(C)C(C=C(Cl)Cl)C1C(=O)OCc1cccc(Oc2ccccc2)c1 (stereo unspecified) | inactive | 
CCCOC(=O)c1ccc(C(=O)OCCC)nc1 | inactive | 
O=C(Nc1ccc([N+](=O)[O-])cc1Cl)c1cc(Cl)ccc1O | inactive | 
COc1nc(C)nc(NC(=O)NS(=O)(=O)c2ccccc2OCCCl)n1 | inactive | 
N#CSCSc1nc2ccccc2s1 | inactive | 
CCC(O)=C1C(=O)CC(C(=O)O)CC1=O (stereo unspecified) | inactive | 
CSC(=O)c1cccc2nnsc12 | inactive | 
C[C@]12C[C@H](O)[C@H]3[C@@H](CCC4=CC(=O)CC[C@@]43C)[C@@H]1CC[C@@H]2C(=O)CO | inactive | 
O=C(O)C1(C(=O)Nc2ccc(Cl)cc2Cl)CC1 | inactive | 
COC(=O)c1ccc(I)cc1S(=O)(=O)NC(=O)Nc1nc(C)nc(OC)n1 | inactive | 
CC(=O)S[C@@H]1CC2=CC(=O)CC[C@]2(C)[C@H]2CC[C@@]3(C)[C@@H](CC[C@@]34CCC(=O)O4)[C@H]12 | inactive | 
CCNc1nc(N)nc(Cl)n1 | inactive | 
CC(C)CCCCCCc1ccc(O)cc1 | inactive | 
CCCCOC(=O)[C@@H](C)Oc1ccc(Oc2ccc(C(F)(F)F)cn2)cc1 | inactive | 
C#C[C@]1(O)CC[C@H]2[C@@H]3CCC4=CC(=O)CC[C@@H]4[C@H]3CC[C@@]21CC | inactive | 
CCCCC(CC)COC(=O)c1ccccc1C(=O)O (stereo unspecified) | inactive | 
CCOC(=O)[C@H](C)Oc1ccc(Oc2nc3ccc(Cl)cc3o2)cc1 | inactive | 
CC(=O)[C@H]1CC[C@H]2[C@@H]3CCC4=CC(=O)CC[C@]4(C)[C@H]3CC[C@]12C | inactive | 152 µM (active)
CCCCOC(=O)C(C)Oc1ccc(Oc2ccc(C(F)(F)F)cn2)cc1 (stereo unspecified) | inactive | 
CCCCC(CC)CN1C(=O)C2C3C=CC(C3)C2C1=O (stereo unspecified) | inactive | 
CCOC(=O)C(C)Oc1ccc(Oc2nc3ccc(Cl)cc3o2)cc1 (stereo unspecified) | inactive | 
CCN(CC)C(=O)c1cccc(C)c1 | inactive | 
COC(=O)c1cccc(C)c1S(=O)(=O)NC(=O)Nc1nc(OCC(F)(F)F)nc(N(C)C)n1 | inactive | 
OB(O)O | inactive | 
CCCCOCCOCCOCc1cc2c(cc1CCC)OCO2 | inactive | 
CCCN(CCC)C(=O)SCC | inactive | 
CCCOC(=O)NCCCN(C)C | inactive | 
c1ccc(Nc2ccccc2)cc1 | inactive | 
CCOC(=O)COc1cc(-n2ncc(C(F)(F)F)c(C)c2=O)c(F)cc1Cl | inactive | 
CCCCCOC(=O)COc1cc(N2C(=O)C3=C(CCCC3)C2=O)c(F)cc1Cl | inactive | 

Test: ATG_GLI_CIS: Attagene CIS-FACTORIAL HepG2 Assay for human Zinc Finger Protein GLI1 (AID 2282945)
Settings: HepG2, Attagene cis-factorial reporter mRNA, GLI element; actives raise or lower the signal
Outline: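 HepG2 cells transiently transfected with cis-promoter multiplexed reporter units report endogenous transcription factor activity. After 24 h chemical exposure, reporter mRNA was quantified by RT-PCR, 6-FAM labelling, HpaI digestion and capillary electrophoresis, with bidirectional fitting against DMSO.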

SMILES | outcome
CC1(C)C(C=C(Cl)Cl)C1C(=O)OCc1cccc(Oc2ccccc2)c1 (stereo unspecified) | inactive
CCCOC(=O)c1ccc(C(=O)OCCC)nc1 | inactive
O=C(Nc1ccc([N+](=O)[O-])cc1Cl)c1cc(Cl)ccc1O | inactive
COc1nc(C)nc(NC(=O)NS(=O)(=O)c2ccccc2OCCCl)n1 | inactive
N#CSCSc1nc2ccccc2s1 | inactive
CCC(O)=C1C(=O)CC(C(=O)O)CC1=O (stereo unspecified) | inactive
CSC(=O)c1cccc2nnsc12 | inactive
C[C@]12C[C@H](O)[C@H]3[C@@H](CCC4=CC(=O)CC[C@@]43C)[C@@H]1CC[C@@H]2C(=O)CO | inactive
O=C(O)C1(C(=O)Nc2ccc(Cl)cc2Cl)CC1 | inactive
COC(=O)c1ccc(I)cc1S(=O)(=O)NC(=O)Nc1nc(C)nc(OC)n1 | inactive
CC(=O)S[C@@H]1CC2=CC(=O)CC[C@]2(C)[C@H]2CC[C@@]3(C)[C@@H](CC[C@@]34CCC(=O)O4)[C@H]12 | inactive
CCNc1nc(N)nc(Cl)n1 | inactive
CC(C)CCCCCCc1ccc(O)cc1 | inactive
CCCCOC(=O)[C@@H](C)Oc1ccc(Oc2ccc(C(F)(F)F)cn2)cc1 | inactive
C#C[C@]1(O)CC[C@H]2[C@@H]3CCC4=CC(=O)CC[C@@H]4[C@H]3CC[C@@]21CC | inactive
CCCCC(CC)COC(=O)c1ccccc1C(=O)O (stereo unspecified) | inactive
CCOC(=O)[C@H](C)Oc1ccc(Oc2nc3ccc(Cl)cc3o2)cc1 | inactive
CC(=O)[C@H]1CC[C@H]2[C@@H]3CCC4=CC(=O)CC[C@]4(C)[C@H]3CC[C@]12C | inactive
CCCCOC(=O)C(C)Oc1ccc(Oc2ccc(C(F)(F)F)cn2)cc1 (stereo unspecified) | inactive
CCCCC(CC)CN1C(=O)C2C3C=CC(C3)C2C1=O (stereo unspecified) | inactive
CCOC(=O)C(C)Oc1ccc(Oc2nc3ccc(Cl)cc3o2)cc1 (stereo unspecified) | inactive
CCN(CC)C(=O)c1cccc(C)c1 | inactive
COC(=O)c1cccc(C)c1S(=O)(=O)NC(=O)Nc1nc(OCC(F)(F)F)nc(N(C)C)n1 | inactive
OB(O)O | inactive
CCCCOCCOCCOCc1cc2c(cc1CCC)OCO2 | inactive
CCCN(CCC)C(=O)SCC | inactive
CCCOC(=O)NCCCN(C)C | inactive
c1ccc(Nc2ccccc2)cc1 | inactive
CCOC(=O)COc1cc(-n2ncc(C(F)(F)F)c(C)c2=O)c(F)cc1Cl | inactive
CCCCCOC(=O)COc1cc(N2C(=O)C3=C(CCCC3)C2=O)c(F)cc1Cl | inactive
